Screening data: PubChem, several laboratories
RecA_splice_inh: blocks M. tuberculosis RecA intein splicing. actives 0.75% (n = 290,000). cell-free RecA intein splicing, fluorescence. P9WHJ3. inhibition, % (no concentration beside the values). AID 2221; in the data active means inhibition above about 30%
Target sequence (P9WHJ3 whole entry, looked up, canonical isoform): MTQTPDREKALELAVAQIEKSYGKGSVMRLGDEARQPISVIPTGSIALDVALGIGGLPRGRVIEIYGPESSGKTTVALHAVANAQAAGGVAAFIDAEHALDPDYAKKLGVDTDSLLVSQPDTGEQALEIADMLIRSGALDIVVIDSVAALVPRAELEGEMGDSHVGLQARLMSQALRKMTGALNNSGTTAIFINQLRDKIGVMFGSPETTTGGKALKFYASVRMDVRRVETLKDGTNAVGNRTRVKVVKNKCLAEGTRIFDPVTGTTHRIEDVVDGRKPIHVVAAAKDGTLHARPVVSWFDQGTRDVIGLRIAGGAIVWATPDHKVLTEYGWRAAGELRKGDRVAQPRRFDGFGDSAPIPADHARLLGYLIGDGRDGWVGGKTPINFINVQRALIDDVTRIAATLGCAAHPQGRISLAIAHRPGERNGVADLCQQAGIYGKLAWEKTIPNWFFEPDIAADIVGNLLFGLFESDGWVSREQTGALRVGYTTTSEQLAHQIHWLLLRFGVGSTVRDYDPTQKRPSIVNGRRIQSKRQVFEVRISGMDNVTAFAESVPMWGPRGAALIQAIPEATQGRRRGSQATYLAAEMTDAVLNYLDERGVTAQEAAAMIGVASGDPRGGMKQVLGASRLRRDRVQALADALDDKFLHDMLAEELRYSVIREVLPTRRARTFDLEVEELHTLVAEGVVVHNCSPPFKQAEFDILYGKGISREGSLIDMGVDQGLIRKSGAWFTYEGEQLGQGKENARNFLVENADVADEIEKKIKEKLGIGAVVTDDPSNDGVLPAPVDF
GDH-TPI_inh: GDH-TPI coupled enzyme inhibition counter-screen | actives 1.2% (n = 360,000) | GDH-TPI coupled enzyme counterscreen, NADH absorbance | inhibition, % at 4.8 µM; in the data active means inhibition above about 30%
Mtb_FBA_inh: inhibitors of M. tuberculosis fructose-bisphosphate aldolase; P9WQA3; purified M. tuberculosis FBA, fluorescence read-out; inhibition, % at 1 µM; actives 2.3% (n = 360,000); in the data active means inhibition above about 27%
Rv3671c_protease: inhibitors of M. tuberculosis serine protease Rv3671c; P9WHR9; inhibition, % at 5.96 µM; actives 0.048% (n = 320,000); AID 2606; in the data active means inhibition above about 38%;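 further: extracellular domain of Rv3671c used as enzyme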
UGM_FP_inh: inhibitors of M. tuberculosis UDP-galactopyranose mutase; actives 0.06% (n = 320,000); purified UGM, fluorescence polarization probe displacement; P9WIQ1; inhibition, % at 10 µM; in the data active means inhibition above about 10%, passing the limit was not always enough
Mtb_bLac_sens: beta-lactam sensitization of Mtb H37Rv; M. tuberculosis H37Rv growth with meropenem, percent inhibition; inhibition, % at 25 µM; actives 0.27% (n = 330,000); AID 434955; call rule not given here;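 further: growth measured after seven days incubation then overnight dye step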
A number is an active result; – = inactive; · = no result given. Rows were chosen to be rich in hits. Some 4% of all compounds tested hit in one or more screens of this group.

SMILES RecA_splice_inh GDH-TPI_inh Mtb_FBA_inh Rv3671c_protease UGM_FP_inh Mtb_bLac_sens
Cc1c2ccncc2cc2c1[nH]c1ccccc12 · – – · · ·
CC1(C)CC(NC(=O)Nc2ccc([N+](=O)[O-])cc2)CC(C)(C)N1 – 32 – – – –
O=C(Cc1ccc(NC(=O)C2CCN(C(=O)C3CCC3)CC2)cc1)Nc1cccc(C(=O)N2CCCCC2)c1 · – – · · ·
CCn1c(=O)c(C(=O)NCCNCCO)c(O)c2ccccc21 – – – – – –
COC(=O)c1ccc(S(=O)(=O)c2ccccc2)c(N)c1 – – 121.4 – – –
Cc1c(NC(=S)N/N=C/C=C/c2ccc([N+](=O)[O-])cc2)c(=O)n(-c2ccccc2)n1C – 32 – – – –
CCN(CC)c1ccc(/C=N/N2CCN(c3ccccc3OC)CC2)cc1 – 37 – – – –
CCS(=O)(=O)c1nc(S(=O)(=O)c2ccc(C)cc2)c(N2CCCCCC2)s1 · – – · · ·
CC(C)Cn1nc(C(=O)N2CCc3ccccc32)c2ccccc2c1=O · – – · · ·
Cc1cc(C)c2c(N)c(C(=O)Nc3ccccc3Cl)sc2n1 – – 33 – – –
CCOC(=O)C(/C=C(\C#N)C(=O)OCC)=C(/N)N1CCN(c2ccccc2)CC1 – 36 – – – –
Cc1ccc(NC(=O)CSc2cn[nH]n2)cc1 – – – – – –
COc1ccc2cc(C3=CCCCC3)ncc2c1 · – 27 – – ·
CCN(C(=O)c1cc(Cl)ccc1OC)c1ccccc1 – – – – – –
O=[N+]([O-])c1ccc(Nc2nc(Cl)nc(NCCO)n2)cc1 – – – – – –
CCn1c(NCc2cccs2)nc2ccccc21 – – – – – –
N#CC1=C2SC=C(c3ccc(Br)cc3)N2CCCC1=O – – – – – –
CN(C)C=C1C(=O)c2ccccc2C1=O – – – – – –
Cc1ccc(-c2cc(-c3ccco3)c(C#N)c(=O)[nH]2)cc1 – – 123.7 – – –
Cc1cc(O)cc(O)c1C(=O)Cc1ccccc1 – – – – – –
Cc1ccc(/C=N\Nc2cn[nH]c(=O)c2Cl)cc1 – 48 – – – –
